Records with an inconclusive call do not appear. Where a call stands in place of a potency, no number is given. More than one record can exist for a structure, and the calls need not agree. Activity calls are given as the source filed them. The call rests on the fitted dose curve; in most records, active means well fitted cell-killing curve with a large enough effect in the repeat runs; inconclusive means weak or mixed curves, or effect the other way; inactive means no such curve, though single readings can be large or run the other way.
Potency means the concentration at half of the fitted maximal effect.

The nature of the assay: qHTS assay to identify small molecule antagonists of the sonic hedgehog signaling (Shh) pathway - cell viability counter screen (AID 1259367). Further: nearly all actives have a fitted effect of over 55% in size. The following applies: NIH/3T3 Gli1-Luc viability, CellTiter-Fluor, 24 h; series mostly up to 92.4 µM; viability change, negative = cytotoxic: at the top concentration. An excerpt:
National Center for Advancing Translational Sciences [NCATS]
NIH Chemical Genomics Center [NCGC]
U.S. Environmental Protection Agency [EPA]
National Institutes of Environmental Health Sciences [NIEHS]
National Toxicology Program [NTP]
U.S. Food and Drug Administration [FDA]
The sonic hedgehog (Shh) pathway is essential for normal embryonic development. Dysregulation of the Shh pathway can cause severe developmental defects in organs. Therefore chemicals that interfere with the pathway are potential developmental toxicants. A cell line designated 3T3Gli1-Luc (DMB/OARSA/CFSAN/FDA, Laurel, MD), a NIH/3T3 derived clone containing stably integrated Gli1-Luc reporter is used to detect chemical interference of the Shh pathway, by changes in the expression of the firefly Luc gene under the control of the Gli1 transcriptional response element. This cell line was used to screen Tox21 libraries for identifying and prioritizing the potential developmental toxicants that interfere Shh pathway. Conditioned medium-stimulated mode was used to screen for chemicals inhibiting Shh signaling. The cytotoxicity of the compounds was tested in parallel by measuring the cell viability using CellTiter-Fluor assay system (Promega, Madison, WI) in the same wells.
Tox21 Assay Protocol Summary:
3T3 Gli1-Luc cells were dispensed at 2,000 per well in 5uL of culture medium into white solid bottom 1536-well plates (Greiner Bio-One, Monroe, NC) using a Multidrop Combi (Thermo Scientific, Waltham, MA) dispenser. The assay plates were incubated at 37 C and 5% CO2 for 4hr, and then 23nL of compounds dissolved in DMSO and positive control were transferred using a Pintool station (Wako, San Diego, CA). The compound transfer was followed by the addition of 1ul conditioned medium or assay buffer using two separate tips of Flying Reagent Dispenser (FRD, Aurora Discovery, San Diego, CA). The assay plates were incubated at 37C and 5% CO2 for 24hr. For viability read, after 23hr of compound treatment, 1uL of CellTiter-Fluor reagent (Promega Corporation, Madison, WI) was added to each well of the assay plates using Flying Reagent Dispenser (FRD, Aurora Discovery, San Diego, CA) and incubated the assay plates at 37C for 1hr. The fluorescence signal was quantified using a ViewLux plate reader (Perkin Elmer, Shelton, CT).
As to `CCCCCCCCCC`, the Potency entry is “inactive”. Turning to `O=S1(=O)CC=CC1`, the Potency is 46.9 µM (active) and inactive. Regarding `O=C(CC(C(=O)OC1CCCCC1)S(=O)(=O)O)OC1CCCCC1` (stereo not given), the Potency result was “inactive”. As to `CCC(O)OCCCOC` (stereo not given), the Potency is 28 µM (active) and inactive. Take `O=C(O)c1ccc2c(c1)C(=O)OC2=O`: the Potency entry is “inactive”. In the case of `CC(=O)CC(=O)Nc1ccccc1`, the Potency result was “inactive”. In the case of `C#C[C@]1(O)CC[C@H]2[C@@H]3CCC4=CC(=O)CC[C@@H]4[C@H]3CC[C@@]21C`, the Potency result was “inactive”. Regarding `Cc1occc(=O)c1O`, the Potency entry was “inactive”. For the compound `CC(C)(C)[C@@H](O)[C@@H](Cc1ccc(Cl)cc1)n1cncn1`, the Potency result is “inactive”. With `C/C=C1/CC2C=CC1C2` (stereo not given), the Potency entry is “inactive”. As for `CCCCN(CCCC)CCCC`, the Potency result was “inactive”. Take `O=C(O)c1cc(O)c(O)c(O)c1`: the “viability change, negative = cytotoxic” value is -7.43% [at 42.5 µM] (inactive). In the case of `Oc1cccc2ccccc12`, the Potency result was “inactive”. For `CN(C)CCOCCN(C)C`, the Potency result is “inactive”.

Take `O=C(Oc1ccccc1)c1ccccc1`: the “viability change, negative = cytotoxic” value is 6.91% (inactive). On to `CCc1ccc(CCOc2ccc(CC3SC(=O)NC3=O)cc2)nc1` (stereo not given), for which the Potency result is “inactive”. As to `C=C(C)C(=O)O[C@H]1C[C@@H]2CC[C@@]1(C)C2(C)C`, the Potency entry was “inactive”. For `O=C(O)CC(C(=O)O)C(CC(=O)O)C(=O)O` (stereo not given), the Potency result is “inactive”.

Consider `CCCCCCCCCCCCc1ccccc1`, for which the Potency result was “inactive”. For `COCCCOc1ccnc(CS(=O)c2nc3ccccc3[nH]2)c1C` (stereo not given), the Potency entry is “inactive”. Turning to `Cc1cccnc1`, the Potency entry is “inactive”.

As for `CC(=O)Nc1ccccc1`, the Potency entry was “inactive”. On to `CC(=O)c1ccccc1`, for which the Potency entry was “inactive”.

For `c1ccc2scnc2c1`, the Potency result is “inactive”.

As for `O=C(OCCOCCOC(=O)c1ccccc1)c1ccccc1`, the Potency entry is “inactive”. In the case of `FC(F)(F)c1ccc(Cl)c(Cl)c1`, the Potency result was “inactive”. As to `Nc1cc([N+](=O)[O-])ccc1O`, the “viability change, negative = cytotoxic” value is -29.9% (inactive). Regarding `CCCCC(CC)COC(=O)CS` (stereo not given), the Potency result was “inactive”. For `O=c1[nH]c(=O)n([C@H]2C[C@H](O)[C@@H](CO)O2)cc1Br`, the Potency entry is “inactive”. As for `CCc1cccc(C)c1N`, the Potency result is “inactive”. As for `c1ccc2c(c1)ccc1ccccc12`, the Potency result was “inactive”. The same measure, in the same setting: then `CSCCC=O`, with “inactive”; and `O=C(O)CCCCCCCCCCC(=O)O`, with “inactive”; and `Cc1ccc2oc(=O)ccc2c1`, with “inactive”. As to `c1ccc(OCCOc2ccccc2)cc1`, the Potency entry is “inactive”.

For the compound `CCCCCCCCC/C=C/CC1CC(=O)OC1=O` (stereo not given), the Potency result was “inactive”. Same read-out and setting: under `CCCCC(CC)COC(=O)C(C#N)=C(c1ccccc1)c1ccccc1` (stereo not given) stands “inactive”; under `O=C(O)c1cc(=O)c2c(OCC(O)COc3cccc4oc(C(=O)O)cc(=O)c34)cccc2o1`, “inactive”. Still for that read-out and setting: then `CCC(O)OC(O)CC` (stereo not given), with “inactive”; and `Fc1ccc(Br)cc1`, with “inactive”.

The record behind these values is PubChem BioAssay (Tox21).
